Experiment [1] in a line: NCI Yeast Anticancer Drug Screen. Data for the rad50 strain (AID 155).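 Further: 0% = growth of vehicle-only cultures of the same strain.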 The following applies: S. cerevisiae rad50 strain growth inhibition, stronger effect = higher value. Summed up:
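Relative growth inhibition (compound vs vehicle) was measured in yeast with a defined repair-gene alteration.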

Experiment [2] in a line: NCI Yeast Anticancer Drug Screen. Data for the mec2-1 strain (AID 157). The following applies: S. cerevisiae mec2-1 strain, stronger effect = higher value. Summed up: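 Readout is yeast growth inhibition, normalised to vehicle-treated controls, in the mec2-1 strain exposed to compound.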
The nature of experiment [3]: NCI Yeast Anticancer Drug Screen. Data for the sgs1 mgt1 strain (AID 161).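 Further: 0% = growth of cultures given vehicle only.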 The following applies: S. cerevisiae sgs1 mgt1 strain, stronger effect = higher value. Summed up:
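Growth of a repair-deficient yeast mutant was monitored after compound treatment and expressed as inhibition relative to vehicle-treated cultures.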

Experiment [4] can be described thus: NCI Yeast Anticancer Drug Screen. Data for the cln2 rad14 strain (AID 165).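 Further: 0% = growth equal to vehicle treated cultures.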 The following applies: S. cerevisiae cln2 rad14 strain, stronger effect = higher value. The essentials:
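Relative to vehicle controls, growth inhibition of compound-treated cln2 rad14 yeast was recorded.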

A short description of experiment [5]: NCI Yeast Anticancer Drug Screen. Data for the bub3 strain (AID 167). The following applies: S. cerevisiae bub3 mutant strain, stronger effect = higher value. Summed up: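 Screening used yeast with an engineered genetic alteration affecting cell cycle control. Compound-exposed cultures were compared with vehicle cultures, and reduced growth was taken as inhibition.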

A short description of experiment [6]: NCI Yeast Anticancer Drug Screen. Data for the mlh1 rad18 strain (AID 175). To be noted: S. cerevisiae mlh1 rad18 strain growth inhibition, stronger effect = higher value. The essentials: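 Test agents were incubated with a yeast strain of defined genotype (DNA damage repair defect). Inhibition of growth was derived by comparison with vehicle-exposed cultures.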
Where [7] appears, read: at 5.0 µM (retest, dose inferred, filed as 0.5).
Where [8] appears, read: at 50.0 µM (retest, dose inferred, filed as 5.0).

The panel holds about 79,000 compounds, 15% with a hit somewhere; the sample as a whole holds those more often. A number with no mark means an inactive call. Active and inactive are the calls of the source. No stated cut-off is given here; in the data, active means growth inhibition above about 70%; inactive means the rest.

As for `CC1=C(Cl)C[C@@H](/C(C)=C\Cl)O[C@@]1(O)C(Br)Br`, the growth inhibition in experiment [1] (setting [7]) is 31%; in experiment [1] (setting [8]) it was 92% (active); in experiment [1] (at 50.0 µM), 91.8% (active); in experiment [2] (setting [7]) it was 24%; in experiment [2] (setting [8]), 94% (active); in experiment [2] (at 50.0 µM), 93.4% (active). Further, the growth inhibition in experiment [3] (setting [7]) was 40%; in experiment [3] (setting [8]), 93% (active); in experiment [3] (at 50.0 µM), 93.5% (active); in experiment [4] (setting [7]), 20%; in experiment [4] (setting [8]), 90% (active); in experiment [4] (at 50.0 µM) it was 91.2% (active). Moreover, the growth inhibition in experiment [5] (setting [7]) was 40%; in experiment [5] (setting [8]) it was 91% (active); in experiment [5] (at 50.0 µM), 92.3% (active); in experiment [6] (setting [7]) it was 65%; in experiment [6] (setting [8]), 92% (active); in experiment [6] (at 50.0 µM), 15.1%.
Turning to `Cc1ccc(/C=C2\CNC/C(=C\c3ccc(C)cc3)C2=O)cc1`, the growth inhibition was 68% in experiment [1] (setting [7]); 96% (active) in experiment [1] (setting [8]); 86% (active) in experiment [1] (at 50.0 µM); 54% in experiment [2] (setting [7]); 98% (active) in experiment [2] (setting [8]); 86.4% (active) in experiment [2] (at 50.0 µM). For the same compound, the growth inhibition is 76% (active) in experiment [3] (setting [7]); 98% (active) in experiment [3] (setting [8]); 90.5% (active) in experiment [3] (at 50.0 µM); 55% in experiment [4] (setting [7]); 91% (active) in experiment [4] (setting [8]); 77.2% (active) in experiment [4] (at 50.0 µM). Besides, the growth inhibition in experiment [5] (setting [7]) was 75% (active); in experiment [5] (setting [8]) it was 97% (active); in experiment [5] (at 50.0 µM), 87.2% (active); in experiment [6] (setting [7]) it was 78% (active); in experiment [6] (setting [8]), 97% (active); in experiment [6] (at 50.0 µM) it was 83.8% (active).
With `CC1=CC(=NC(=O)CBr)C=C/C1=N\S(=O)(=O)c1ccccc1`, the growth inhibition was 65% in experiment [1] (setting [7]); 99% (active) in experiment [1] (setting [8]); 56.5% in experiment [1] (at 50.0 µM); 44% in experiment [2] (setting [7]); 100% (active) in experiment [2] (setting [8]); 33.2% in experiment [2] (at 50.0 µM). The growth inhibition in experiment [3] (setting [7]) is 46%; in experiment [3] (setting [8]) it was 100% (active); in experiment [3] (at 50.0 µM), 55%; in experiment [4] (setting [7]), 42%; in experiment [4] (setting [8]), 81% (active); in experiment [4] (at 50.0 µM) it was 28.3%. For the same compound, the growth inhibition was 46% in experiment [5] (setting [7]); 97% (active) in experiment [5] (setting [8]); 84.5% (active) in experiment [5] (at 50.0 µM); 55% in experiment [6] (setting [7]); 99% (active) in experiment [6] (setting [8]); 56.1% in experiment [6] (at 50.0 µM).
Turning to `Clc1ccccc1C(c1ccccc1)(c1ccccc1)n1ccnc1`, the growth inhibition in experiment [1] (setting [7]) was 44%; in experiment [1] (setting [8]), 99% (active); in experiment [1] (at 50.0 µM) it was 99.3% (active); in experiment [2] (setting [7]), 20%; in experiment [2] (setting [8]) it was 99% (active); in experiment [2] (at 50.0 µM), 99.8% (active). Also, the growth inhibition in experiment [3] (setting [7]) was 53%; in experiment [3] (setting [8]), 99% (active); in experiment [3] (at 50.0 µM), 99.6% (active); in experiment [4] (setting [7]), 18%; in experiment [4] (setting [8]), 99% (active); in experiment [4] (at 50.0 µM), 99.2% (active). The growth inhibition is 34% in experiment [5] (setting [7]); 99% (active) in experiment [5] (setting [8]); 99.6% (active) in experiment [5] (at 50.0 µM); 30% in experiment [6] (setting [7]); 99% (active) in experiment [6] (setting [8]); 99.7% (active) in experiment [6] (at 50.0 µM).
Consider `C=C(C(N)=O)C(N)C(=O)O` (centres undefined), for which the growth inhibition was -5% in experiment [1] (setting [7]); 9% in experiment [1] (setting [8]); -20.1% in experiment [1] (at 50.0 µM); 6% in experiment [2] (setting [7]); -2% in experiment [2] (setting [8]); 9.85% in experiment [2] (at 50.0 µM). Moreover, the growth inhibition in experiment [3] (setting [7]) is -1%; in experiment [3] (setting [8]), 0%; in experiment [3] (at 50.0 µM), 13.1%; in experiment [4] (setting [7]), 9%; in experiment [4] (setting [8]), 2%; in experiment [4] (at 50.0 µM) it was -7.4%. Besides, the growth inhibition in experiment [5] (setting [7]) is -16%; in experiment [5] (setting [8]), -2%; in experiment [5] (at 50.0 µM) it was 40.5%; in experiment [6] (setting [7]), 11%; in experiment [6] (setting [8]), 32%; in experiment [6] (at 50.0 µM), 7.45%.
On to `OC(c1cc(-c2ccc(C(F)(F)F)cc2)nc(C(F)(F)F)c1)C1CCCCN1` (centres undefined), for which the growth inhibition in experiment [1] (setting [7]) is 23%; in experiment [1] (setting [8]), 39%; in experiment [1] (at 50.0 µM), 56.1%; in experiment [2] (setting [7]), 24%; in experiment [2] (setting [8]) it was 35%; in experiment [2] (at 50.0 µM) it was 76.2% (active). Besides, the growth inhibition in experiment [3] (setting [7]) was 33%; in experiment [3] (setting [8]) it was 60%; in experiment [3] (at 50.0 µM), 45.5%; in experiment [4] (setting [7]), 31%; in experiment [4] (setting [8]) it was 7%; in experiment [4] (at 50.0 µM), 25.7%. The growth inhibition in experiment [5] (setting [7]) is 11%; in experiment [5] (setting [8]), 36%; in experiment [5] (at 50.0 µM), 33.5%; in experiment [6] (setting [7]) it was 34%; in experiment [6] (setting [8]) it was 65%.
As to `CCOC(=O)C1(C)CCCC1N` (centres undefined), the growth inhibition in experiment [1] (setting [7]) is -1%; in experiment [1] (setting [8]), 52%; in experiment [1] (at 50.0 µM), -37.3%; in experiment [2] (setting [7]), 2%; in experiment [2] (setting [8]), 93% (active); in experiment [2] (at 50.0 µM), -35%. For the same compound, the growth inhibition in experiment [3] (setting [7]) is -4%; in experiment [3] (setting [8]), 42%; in experiment [3] (at 50.0 µM), -17.6%; in experiment [4] (setting [7]) it was 21%; in experiment [4] (setting [8]) it was 94% (active); in experiment [4] (at 50.0 µM) it was 53.1%. Further, the growth inhibition is 14% in experiment [5] (setting [7]); 98% (active) in experiment [5] (setting [8]); -5.45% in experiment [5] (at 50.0 µM); 14% in experiment [6] (setting [7]); 82% (active) in experiment [6] (setting [8]); 15.7% in experiment [6] (at 50.0 µM).
For `CCCCCCN(CCCCCC)CCCNc1nccc2ccccc12`, the growth inhibition was 4% in experiment [1] (setting [7]); 62% in experiment [1] (setting [8]); 78.5% (active) in experiment [1] (at 50.0 µM); -4% in experiment [2] (setting [7]); 14% in experiment [2] (setting [8]); 36.5% in experiment [2] (at 50.0 µM). Also, the growth inhibition in experiment [3] (setting [7]) is 2%; in experiment [3] (setting [8]), 88% (active); in experiment [3] (at 50.0 µM), 56.9%; in experiment [4] (setting [7]), -4%; in experiment [4] (setting [8]) it was 13%; in experiment [4] (at 50.0 µM), 56.5%. The growth inhibition in experiment [5] (setting [7]) was 5%; in experiment [5] (setting [8]), 72% (active); in experiment [5] (at 50.0 µM), 84% (active); in experiment [6] (setting [7]), 10%; in experiment [6] (setting [8]) it was 64%; in experiment [6] (at 50.0 µM), 77% (active).
For the compound `Clc1ccc(-n2ncc3c(NCCCN4CCOCC4)ncnc32)cc1`, the growth inhibition in experiment [1] (setting [7]) was 3%; in experiment [1] (setting [8]) it was 82% (active); in experiment [1] (at 50.0 µM) it was 56%; in experiment [2] (setting [7]), 6%; in experiment [2] (setting [8]) it was 70% (active); in experiment [2] (at 50.0 µM) it was 62.1%. Further, the growth inhibition in experiment [3] (setting [7]) is 1%; in experiment [3] (setting [8]) it was 81% (active); in experiment [3] (at 50.0 µM), 82.8% (active); in experiment [4] (setting [7]), 19%; in experiment [4] (setting [8]), 62%; in experiment [4] (at 50.0 µM), 35.4%. Further, the growth inhibition is 16% in experiment [5] (setting [7]); 77% (active) in experiment [5] (setting [8]); 47.4% in experiment [5] (at 50.0 µM); 9% in experiment [6] (setting [7]); 79% (active) in experiment [6] (setting [8]); 75.6% (active) in experiment [6] (at 50.0 µM).
With `O=C(Cc1nc2cc(Cl)c(Cl)cc2nc1CC(=O)c1cccnc1)c1cccnc1`, the growth inhibition is -7% in experiment [1] (setting [7]); 96% (active) in experiment [1] (setting [8]); 96.3% (active) in experiment [1] (at 50.0 µM); -17% in experiment [2] (setting [7]); 96% (active) in experiment [2] (setting [8]); 98.2% (active) in experiment [2] (at 50.0 µM). The growth inhibition in experiment [3] (setting [7]) was -12%; in experiment [3] (setting [8]), 97% (active); in experiment [3] (at 50.0 µM), 92.6% (active); in experiment [4] (setting [7]), -5%; in experiment [4] (setting [8]), 98% (active); in experiment [4] (at 50.0 µM), 94.3% (active). For the same compound, the growth inhibition was -1% in experiment [5] (setting [7]); 98% (active) in experiment [5] (setting [8]); 95.4% (active) in experiment [5] (at 50.0 µM); -2% in experiment [6] (setting [7]); 98% (active) in experiment [6] (setting [8]); 97.8% (active) in experiment [6] (at 50.0 µM).

The record behind these values is PubChem BioAssay (NCI).
